Measured values reported in PubChem BioAssay (NCATS).
Records with an inconclusive call do not appear. Active and inactive are the calls of the source. Calls come from the whole dose curve; as a rule, active = well fitted inhibition curve with a large enough effect; inconclusive = small, poorly fitted or top-dose-only effect; inactive = no such curve, though single readings can be large or run the other way.

Assay: Counterscreen for APE1 Inhibitors: Fluorescent Dye Displacement Validation Assay (AID 1707);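 for activity change, negative = inhibition: plate controls were ThO with dsDNA and no compound for no effect and ThO without dsDNA for full effect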
Settings: fluorescent dye displacement from DNA; series mostly up to 57.1 µM; activity change, negative = inhibition: at the top concentration
Source text: In order to distinguish true inhibitors of DNA-processing enzymes from promiscuous DNA-binding compounds among screening assay hits, we developed a homogeneous and miniaturized assay based on fluorescent dye displacement test as originally described by Tse and Boger (Accounts of Chemical Research (2004) 37: 61-69). The assay is based on the strong enhancement of fluorescence when Thiazole Orange (ThO) binds to double-stranded DNA: conversely, in the presence of a DNA-binding compound, Thiazole Orange is displaced from the DNA and its fluorescence is reduced.
Buffer. 50 mM Tris-HCl (pH7.5) containing 50mM NaCl, 2 mM MgCl2, and 0.01% Tween-20.
Buffer containing 250 nM ThO in columns 3 and 4 as negative control (no dsDNA).
Reaction mixture: 250 nM ThO and 50 nM dsDNA at final concentration dispensed throughout the plate: in columns 1, 2, 5-48. Column 1 is neutral (100% activity).
5''TAMRA- TC ACC FTC GTA CGA CTC
3'' AG TGG GAG CAT GCT GAG
where F denotes tetrahydrofuran.
Control: Pintool transfer of control compound WB64 (W4761, Sigma-Aldrich) to column 2 of all assay plates as a two-fold 16-point dilution in duplicate (concentration range 5.75 uM - 0.175 nM).
Four uL of reaction mixtures were dispensed to 1536-well Greiner black solid bottom plates. Compounds (23 nL) were transferred […] in order to measure the endpoint fluorescence using 480 nm excitation and 540 nm emission fluorescence protocol.
Potency is the fitted concentration of half-maximal effect.

Structure (SMILES) | activity change, negative = inhibition | Potency
O=c1c(O)c(-c2ccc(O)cc2O)oc2cc(O)cc(O)c12 | 109% (inactive) | –
Cc1cccc(C#Cc2ccccc2)n1 | 0.625% (inactive) | –
CC(=O)N1CCN(c2ccc(OC[C@H]3CO[C@](Cn4ccnc4)(c4ccc(Cl)cc4Cl)O3)cc2)CC1 | 1.01% (inactive) | –
CC1(C)NC(=O)N(c2ccc([N+](=O)[O-])c(C(F)(F)F)c2)C1=O | 2.69% (inactive) | –
O=C(c1ccccc1)c1ccc2n1CCC2C(=O)O (configuration not stated) | 1.36% (inactive) | –
NNc1nncc2ccccc12 | 1.07% (inactive) | –
Cc1c(OCC(F)(F)F)ccnc1CS(=O)c1nc2ccccc2[nH]1 (configuration not stated) | 2.15% (inactive) | –
O=c1cc(N2CCOCC2)oc2c(-c3ccccc3)cccc12 | -1.93% (inactive) | –
NC(=NCc1ccccc1)NC(=O)c1nc(Cl)c(N)nc1N | -9% (inactive) | –
O=C(CCc1ccc(O)cc1)c1c(O)cc(O)cc1O | -2.6% (inactive) | –
O=Nc1c(-c2c(O)[nH]c3cc(Br)ccc23)[nH]c2ccccc12 | – | 20 µM (active)
CC1(C)C(=O)N(CCN2CCC(C(=O)c3ccc(F)cc3)CC2)c2ccccc21 | 0.577% (inactive) | –
O=C1NC(=O)C(c2ccccc2[N+](=O)[O-])=C1Nc1ccc(O)c(Cl)c1 | -3.62% (inactive) | –
Nc1nc(OCc2ccccc2)c2[nH]cnc2n1 | -2.52% (inactive) | –
CC(=O)O[C@H]1C(=O)[C@@]2(C)C([C@H](OC(=O)c3ccccc3)[C@]3(O)C[C@H](OC(=O)[C@H](O)[C@@H](NC(=O)c4ccccc4)c4ccccc4)C(C)=C1C3(C)C)[C@]1(OC(C)=O)CO[C@@H]1C[C@@H]2O (some centres not stated) | 6.27% (inactive) | –
COc1ccc2cc([C@H](C)C(=O)O)ccc2c1 | -1.96% (inactive) | –

Structure (SMILES) | activity change, negative = inhibition | Potency
O=c1ccc2ccc(O)c(O)c2o1 | 0.59% (inactive) | –
C[C@@H](N)C1CCC(C(=O)Nc2ccncc2)CC1 (some centres not stated) | 1.47% (inactive) | –
COc1ccccc1N1CCN(CCN(C(=O)C2CCCCC2)c2ccccn2)CC1 | 2.16% (inactive) | –
O=c1c(O)c(-c2cc(O)c(O)c(O)c2)oc2cc(O)cc(O)c12 | – | 3.55 µM (active)
CNC[C@H](O)c1ccc(O)c(O)c1 | 1.22% (inactive) | –
Oc1ccc(-c2nc(-c3ccc(F)cc3)c(-c3ccncc3)[nH]2)cc1 | -4.42% (inactive) | –
CN(C)CCCC1(c2ccc(F)cc2)OCc2cc(C#N)ccc21 (configuration not stated) | 0.311% (inactive) | –
Cc1nc2n(c(=O)c1CCN1CCC(c3noc4cc(F)ccc34)CC1)CCCC2 | -0.445% (inactive) | –
O=C(O)c1cccnc1Nc1cccc(C(F)(F)F)c1 | -1.3% (inactive) | –
NCCCCNCCCN | -1.41% (inactive) | –
OC(CN1CCN(c2cccc(Cl)c2)CC1)C(c1ccccc1)c1ccccc1 (configuration not stated) | -0.992% (inactive) | –
O=C1c2c(O)cc(O)cc2OC(c2ccc(O)c(O)c2)C1O (configuration not stated) | -4.54% (inactive) | –
CCN(CC)C(=S)SSC(=S)N(CC)CC | 0.759% (inactive) | –
COc1cc2nc(N3CCN(C(=O)C4CCCO4)CC3)nc(N)c2cc1OC (configuration not stated) | -7.86% (inactive) | –
O=C1c2ccccc2-c2n[nH]c3cccc1c23 | 45.9% (inactive) | –
O=C(NCC1CCCCN1)c1cc(OCC(F)(F)F)ccc1OCC(F)(F)F (configuration not stated) | -0.258% (inactive) | –
